The record followed here is paper PMC5540273 (PLoS ONE, 2017).

Some results are limits rather than exact numbers.
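Note: kd values determined as follow-up on hits from a single-replicate KINOMEscan panel screen.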

The subject of one assay is TYK2(JH2domain-pseudokinase).
As for `COc1ccc2nc(-c3cccc(C)n3)nc(Nc3ccncc3)c2c1` [GSK204919], the Kd (usually the free concentration of one partner at which half of the binding sites on the other are occupied at equilibrium, for simple one-to-one binding) is 2000 nM.

The compound `Nc1ncnc2[nH]c(-c3ccccc3)nc12` [AH5015] gave a Kd of 96 nM. The compound `Cc1csc(-c2nc(Nc3ccncc3)c3ccccc3n2)n1` [GW869640] had a Kd of 530 nM.

The test system of the next assay is ULK3.
On to `COc1ccc(CNC(=O)NC2CCN(c3ccnc(Nc4cc(OC)c(OC)c(OC)c4)n3)C2)cc1` (stereo not shown) [GSK1379748], for which the Kd stood at 550 nM. The same measure, in the same setting: the figure for `COc1ccccc1-c1ccc2c(NC(=O)C3CC3)n[nH]c2n1` [SB-711239] is > 10000 nM; for `COc1cc(Nc2nccc(N3CCC(NC(=O)Nc4cc(C)ccc4C)C3)n2)cc(OC)c1OC` (stereo not shown) [GSK1379762] it is 4300 nM.

Another assay relates to T1, VPS34.
T1 construct: gene PIK3C3
`Cc1nnc(-c2ccc3occ(-c4ccc(S(C)=O)cc4)c3c2)[nH]1` (stereo not shown) came in with a Kd of 62 nM. For the compound `Cc1cccc(-c2nc(-c3ccc(S(C)(=O)=O)cc3)sc2-c2ccnc(NCCc3ccccc3)c2)c1`, binding was characterised by a dissociation constant (Kd) of 8400 nM. Consider `O=c1cc(N2CCOCC2)nc2n(Cc3cccc(Cl)c3Cl)ccn12` [GSK2286295], for which binding was characterised by a dissociation constant (Kd) of 2.1 nM. Turning to `CS(=O)(=O)c1ccc(-c2c(-c3ncn[nH]3)sc(N3CCOCC3)c2C#N)cc1`, the affinity, expressed as Kd, was 110 nM.

`Cc1c(Cn2ccn3c(=O)cc(N4CCOCC4)nc23)cccc1C(F)(F)F` [GSK2289044] had a Kd of 64 nM.

A further assay concerns T2, YSK4.
T2 construct: gene MAP3K19
In turn, `O=C(Nc1ccccc1)Nc1cccc(Oc2ccc3nccn3n2)c1` displayed a Kd of 270 nM. For the compound `Nc1ncnc2[nH]c(-c3ccccc3)nc12` [AH5015], the Kd was 270 nM. On the same count and under the same terms, to `Cn1ccc2ncnc(Oc3ccc(NC(=O)Nc4ccccc4)cc3)c21` belongs 170 nM; to `O=C(Nc1n[nH]c2nc(-c3nccs3)c(Br)cc12)C1CC1` [SB-742251], 210 nM. The same measure, in the same setting: the figure for `O=C(O)COc1ncnc2cc(-c3ccc4[nH]ncc4c3)sc12` is 20 nM. Still for that read-out and setting: the figure for `Cc1ccc(NC(=O)Nc2cccc(Cl)c2)cc1-c1ccc(C(=O)Nc2ccncc2)cc1` [GSK1398468] is 61 nM; for `NC(=O)c1nnc2ccccc2c1N` it is 300 nM.

Compound `Cc1cc(-c2ccc3c(c2)CC[C@@H](N[C@@H](C)c2ccccc2)C3)cnc1N.Cl` [GW412617] displayed a Kd of 2400 nM.
